Reference: PubChem BioAssay
Activity calls are given as the source filed them.

Assays:
[1] = anti-His antibody binders, primary screen, artefact control for SMM control protein annotation, biochemical, small-molecule microarray, 635 nm fluorescence (AID 1128); settings: anti-His Alexa647 antibody binding, higher = more signal;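 note: score merges feature fluorescence with signal-to-noise for each printed compound spot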
[2] = test system: Human papillomavirus type 1a E7 protein (residues 1-88); assay: HPV1a E7 small-molecule binders, primary screen, biochemical, small-molecule microarray, residues 1-88, 635 nm (AID 1129); settings: small-molecule microarray binding, fluorescence 635 nm; higher = more signal
[3] = target: Focal adhesion kinase 1 (Homo sapiens) (UniProt Q05397); assay: small-molecule microarray binders of FAK, primary screen, biochemical, 635/667 nm fluorescence, BSA, DTT (AID 1130); settings: PTK2 binding, 635 nm fluorescence, higher = more signal;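 note: composite of spot emission at 667 nm and signal to noise over triplicate slides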
Sequence of Focal adhesion kinase 1 (Homo sapiens) (Q05397 whole entry, looked up): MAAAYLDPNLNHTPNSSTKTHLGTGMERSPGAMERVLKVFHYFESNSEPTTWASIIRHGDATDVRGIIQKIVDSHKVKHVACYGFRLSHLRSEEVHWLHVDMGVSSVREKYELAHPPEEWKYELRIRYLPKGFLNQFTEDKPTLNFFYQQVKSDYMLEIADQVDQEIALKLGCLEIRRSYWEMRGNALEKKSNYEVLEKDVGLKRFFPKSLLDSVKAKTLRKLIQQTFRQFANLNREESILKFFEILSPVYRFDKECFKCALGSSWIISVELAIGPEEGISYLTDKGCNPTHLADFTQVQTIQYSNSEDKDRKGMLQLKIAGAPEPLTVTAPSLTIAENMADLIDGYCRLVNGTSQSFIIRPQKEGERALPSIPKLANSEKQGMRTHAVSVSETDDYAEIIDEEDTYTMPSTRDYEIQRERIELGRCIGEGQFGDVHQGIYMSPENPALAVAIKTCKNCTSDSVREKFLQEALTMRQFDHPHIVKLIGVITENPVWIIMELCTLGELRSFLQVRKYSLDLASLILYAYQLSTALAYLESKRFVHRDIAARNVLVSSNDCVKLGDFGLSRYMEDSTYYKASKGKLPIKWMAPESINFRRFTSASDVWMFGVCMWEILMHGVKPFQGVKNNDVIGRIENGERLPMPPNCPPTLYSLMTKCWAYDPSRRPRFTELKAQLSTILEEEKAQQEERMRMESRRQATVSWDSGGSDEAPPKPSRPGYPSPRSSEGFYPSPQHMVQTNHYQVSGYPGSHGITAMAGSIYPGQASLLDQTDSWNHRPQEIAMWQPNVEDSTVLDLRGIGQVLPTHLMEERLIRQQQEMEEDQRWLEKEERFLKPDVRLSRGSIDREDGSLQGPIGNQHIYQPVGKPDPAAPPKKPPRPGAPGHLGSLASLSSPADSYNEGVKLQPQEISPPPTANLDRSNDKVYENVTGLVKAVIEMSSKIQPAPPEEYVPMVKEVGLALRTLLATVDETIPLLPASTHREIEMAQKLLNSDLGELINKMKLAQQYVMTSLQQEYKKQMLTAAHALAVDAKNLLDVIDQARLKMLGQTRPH

[4] = test system: Fibrinogen (Alexa647-labelled); assay: fibrinogen binders on compound microarrays, profiling panel, artefact control for SMM control-protein annotation, biochemical, small-molecule microarray, 635/667 nm fluorescence (AID 1131); settings: fibrinogen-A647 binding fluorescence, higher = more signal;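 note: z-score merges 667 nm fluorescence with per-spot signal-to-noise over triplicate slides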
[5] = target: Follistatin (Homo sapiens) (UniProt P19883); assay: follistatin binders on small-molecule microarrays, primary screen, biochemical, small-molecule microarray, 635/667 nm fluorescence (AID 1132); settings: FST binding, 635 nm fluorescence, higher = more signal
Sequence of Follistatin (Homo sapiens) (P19883 whole entry, looked up): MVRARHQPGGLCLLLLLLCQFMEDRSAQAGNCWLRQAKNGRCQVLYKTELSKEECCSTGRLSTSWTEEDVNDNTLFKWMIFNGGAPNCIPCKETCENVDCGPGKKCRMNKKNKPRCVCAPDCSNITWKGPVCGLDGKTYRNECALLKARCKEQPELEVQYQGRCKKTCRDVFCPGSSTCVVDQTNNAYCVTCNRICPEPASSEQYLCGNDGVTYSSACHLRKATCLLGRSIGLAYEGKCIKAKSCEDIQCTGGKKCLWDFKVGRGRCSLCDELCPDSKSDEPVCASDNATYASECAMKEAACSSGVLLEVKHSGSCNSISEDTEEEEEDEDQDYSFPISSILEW

[6] = target: Fibroblast growth factor 2 (Homo sapiens) (UniProt P09038); assay: FGF2 binders on small-molecule microarrays, primary screen, biochemical, small-molecule microarray, 635/667 nm fluorescence (AID 1133); settings: small-molecule microarray binding, FGF2, fluorescence 635/667; higher = more signal
Sequence of Fibroblast growth factor 2 (Homo sapiens) (P09038 whole entry, looked up): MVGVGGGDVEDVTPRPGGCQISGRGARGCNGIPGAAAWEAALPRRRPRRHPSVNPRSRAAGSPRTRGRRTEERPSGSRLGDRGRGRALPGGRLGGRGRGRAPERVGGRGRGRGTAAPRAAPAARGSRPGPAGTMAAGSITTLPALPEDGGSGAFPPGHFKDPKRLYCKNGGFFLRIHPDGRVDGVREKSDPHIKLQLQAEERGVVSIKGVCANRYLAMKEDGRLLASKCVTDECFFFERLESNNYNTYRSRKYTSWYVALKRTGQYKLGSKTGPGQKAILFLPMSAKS

[7] = mitochondrial membrane potential change in A549 cells, profiling panel, cell-based, JC-1 fluorescence, basal, 24 h, 100 nL (AID 1138); settings: higher = more signal;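 note: A549 lung adenocarcinoma cells under basal conditions with no added stimulus; test concentration not given here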
Lefty1 = Lefty1 binders on small-molecule microarrays, primary screen, biochemical, small-molecule microarray, 635/667 nm fluorescence (AID 1139); settings: small-molecule microarray binding, fluorescence 635/667; higher = more signal
[8] = test system: wheat germ agglutinin (Triticum aestivum), Alexa647-labelled; assay: wheat germ agglutinin binders on compound microarrays, profiling panel, artefact control for SMM control-protein annotation, biochemical, small-molecule microarray, 635/667 nm fluorescence (AID 1140); settings: WGA-A647 binding, 635 nm fluorescence, higher = more signal;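 note: score merges 667 nm feature emission with signal to noise over triplicate slides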
[9] = target: Luciferin 4-monooxygenase (Photinus pyralis) (UniProt P08659); assay: firefly luciferase enzyme inhibitors, primary screen, biochemical, luminescence, purified enzyme, 2006 set (AID 1141); settings: SteadyGlo luminescence, 30 min, higher = more signal, called active from +8 up or from −8 down;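 note: cell-free assay with purified firefly luciferase at 100 ng per well in PBS; test concentration not given here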
Sequence of Luciferin 4-monooxygenase (Photinus pyralis) (P08659 whole entry, looked up): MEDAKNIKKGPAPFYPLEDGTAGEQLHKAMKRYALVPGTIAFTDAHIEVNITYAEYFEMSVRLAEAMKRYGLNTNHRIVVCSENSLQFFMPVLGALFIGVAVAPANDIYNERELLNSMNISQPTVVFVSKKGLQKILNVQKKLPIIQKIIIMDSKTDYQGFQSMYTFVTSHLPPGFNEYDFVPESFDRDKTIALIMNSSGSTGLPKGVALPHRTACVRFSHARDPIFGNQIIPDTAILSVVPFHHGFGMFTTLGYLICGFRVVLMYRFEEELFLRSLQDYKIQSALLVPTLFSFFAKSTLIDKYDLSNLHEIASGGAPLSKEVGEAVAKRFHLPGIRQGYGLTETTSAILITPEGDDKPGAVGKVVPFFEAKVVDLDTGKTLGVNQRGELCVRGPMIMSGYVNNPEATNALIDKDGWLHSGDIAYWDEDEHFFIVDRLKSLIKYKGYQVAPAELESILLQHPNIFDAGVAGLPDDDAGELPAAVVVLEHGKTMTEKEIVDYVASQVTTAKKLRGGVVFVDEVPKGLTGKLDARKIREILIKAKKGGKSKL

CC(C)N1C(=O)[C@@]2(Cc3ccccc31)c1ccccc1C(=O)N(C1CCCCC1)[C@H]2c1ccc(CO)cc1
composite z-score [1]: -0.192
composite z-score [2]: 0.37
composite z-score [3]: -0.0723
composite z-score [4]: 0.193
composite z-score [5]: 1.33
composite z-score [6]: 0.254
z-score [7]: -0.958
composite z-score (Lefty1): 0.958
composite z-score [8]: -0.01
z-score [9]: 1.11 (inactive)

CCC(CC)C(O)C1C=CC2C(=O)N(C)C(=O)C2N1Nc1ccccc1 (stereo not given)
composite z-score [1]: 1.02
composite z-score [2]: 1.08
composite z-score [3]: 0.43
composite z-score [4]: 0.964
composite z-score [5]: 0.895
composite z-score [6]: -0.194
z-score [7]: -0.513
composite z-score (Lefty1): 0.434
composite z-score [8]: 1.1
z-score [9]: -0.445 (inactive)

O=C1NC(=O)C2C1C=CC(C(O)Cc1ccccc1)N2Nc1ccc(Cl)cc1Cl (stereo not given)
composite z-score [1]: 0.432
composite z-score [2]: -0.364
composite z-score [3]: 0.247
composite z-score [4]: 0.773
composite z-score [5]: 0.178
composite z-score [6]: -0.644
z-score [7]: 2.92
composite z-score (Lefty1): -0.695
composite z-score [8]: 0.834
z-score [9]: 0.981 (inactive)

C=CCOC(=O)[C@H]1[C@@H]2C(=O)O[C@@H](c3ccccc3)[C@@H](c3ccccc3)N2[C@@H](c2ccc(OCCOC(=O)[C@H]3C[C@H]4C(=O)N5CCC[C@H]5C(=O)N4[C@H]3c3ccc(O)cc3)cc2)[C@]12C(=O)Nc1ccc(I)cc12
composite z-score [1]: 2.88
composite z-score [2]: 1.23
composite z-score [3]: -0.0378
composite z-score [4]: 0.396
composite z-score [5]: 1.47
composite z-score [6]: 1.6
z-score [7]: -0.87
composite z-score (Lefty1): 1.54
composite z-score [8]: 1.66
z-score [9]: 0.269 (inactive)

O=C1OCCC/C=C\[C@H]2OC34C=CCN(Cc5ccccc5)C(=O)[C@H]3N(CCCCCCO)C(=O)[C@@H]4C12 (stereo not given in full)
composite z-score [1]: 0.727
composite z-score [2]: -0.39
composite z-score [3]: 0.0123
composite z-score [4]: -1.98
composite z-score [5]: -1.61
composite z-score [6]: -0.929
z-score [7]: 1.59
composite z-score (Lefty1): -1.55
composite z-score [8]: -0.513
z-score [9]: -1.76 (inactive)

CCN(CC)c1ccc(N2CC=CC34O[C@@H]5/C=C\CCC(C)OC(=O)C5[C@H]3C(=O)N(C(CO)C(C)C)[C@@H]4C2=O)cc1 (stereo not given in full)
composite z-score [1]: -0.264
composite z-score [2]: -0.651
composite z-score [3]: 0.174
composite z-score [4]: -0.4
composite z-score [5]: -0.452
composite z-score [6]: 0.0509
z-score [7]: 0.93
composite z-score (Lefty1): -0.674
composite z-score [8]: -0.558
z-score [9]: -1.09 (inactive)

CN(C)CCCNC(=O)[C@@]1(c2ccc([N+](=O)[O-])cc2)CC(=O)N(C2CCCCC2)[C@@H]1c1ccc(CO)cc1
composite z-score [1]: -0.0406
composite z-score [2]: 0.108
composite z-score [3]: -0.221
composite z-score [4]: 0.874
composite z-score [5]: 0.928
composite z-score [6]: -0.209
z-score [7]: 1.22
composite z-score (Lefty1): 0.401
composite z-score [8]: -0.0351
z-score [9]: -0.0244 (inactive)

COC(=O)[C@@]1(Cc2ccc(F)cc2)[C@H]2c3cc(C(=O)N4CCCC4)n(Cc4cc(C)n(C)n4)c3C[C@H]2CN1C(=O)c1ccccc1
composite z-score [1]: 1.85
composite z-score [2]: 1.26
composite z-score [3]: 1.03
composite z-score [4]: 1.01
composite z-score [5]: 0.392
composite z-score [6]: -0.47
z-score [7]: 0.0507
composite z-score (Lefty1): -0.847
composite z-score [8]: 0.628
z-score [9]: 0.609 (inactive)

CCOC(=O)C[C@H]1[C@H](OC(=O)Cc2ccc3c(c2)OCO3)[C@@H](NC(=O)c2ccc(-c3ccccc3)cc2)c2cc(OCCCO)ccc2N1C(=O)c1ccc2ccccc2n1
composite z-score [1]: 0.0542
composite z-score [2]: 0.242
composite z-score [3]: 0.179
composite z-score [4]: 0.368
composite z-score [5]: 0.46
composite z-score [6]: -0.0919
z-score [7]: -0.728
composite z-score (Lefty1): 0.278
composite z-score [8]: 0.132
z-score [9]: 0.74 (inactive)

COC(=O)[C@@]1(Cc2ccc(OC)cc2)[C@H]2c3cc(C(=O)N4CCCC4)n(Cc4ccccc4)c3C[C@H]2CN1C(=O)c1ccccc1
composite z-score [1]: 3
composite z-score [2]: 1.25
composite z-score [3]: 1.32
composite z-score [4]: 1
composite z-score [5]: 0.506
composite z-score [6]: -0.368
z-score [7]: 0.581
composite z-score (Lefty1): -0.292
composite z-score [8]: 1.1
z-score [9]: 2.01 (inactive)

CCCCN1CC=CC23O[C@@H]4C=CCOC(=O)[C@@H]4[C@H]2C(=O)N(CCCCCO)[C@@H]3C1=O (stereo not given in full)
composite z-score [1]: 0.0981
composite z-score [2]: -0.444
composite z-score [3]: -0.204
composite z-score [4]: -0.921
composite z-score [5]: -0.712
composite z-score [6]: -0.342
z-score [7]: -0.478
composite z-score (Lefty1): -0.393
composite z-score [8]: -0.651
z-score [9]: 0.01 (inactive)

CCCCCC1=C2CNC(CCC)(C(=O)OC)C=C2C(C)C1=O (stereo not given)
composite z-score [1]: -0.252
composite z-score [2]: 0.859
composite z-score [3]: 0.682
composite z-score [4]: -0.288
composite z-score [5]: -0.249
composite z-score [6]: 0.0833
z-score [7]: 0.424
composite z-score (Lefty1): -0.444
composite z-score [8]: -0.0925
z-score [9]: 0.443 (inactive)

COc1cc(OC)c(C(O)C2C=CC3C(=O)NC(=O)C3N2Nc2ccc(Cl)cc2Cl)cc1Br (stereo not given)
composite z-score [1]: 1.29
composite z-score [2]: 1.22
composite z-score [3]: 0.859
composite z-score [4]: 0.786
composite z-score [5]: 0.677
composite z-score [6]: 0.518
z-score [7]: -0.824
composite z-score (Lefty1): 0.0498
composite z-score [8]: 1.07
z-score [9]: 0.719 (inactive)

O=C1O[C@@H](c2ccccc2)[C@@H](c2ccccc2)N2[C@@H](c3ccc(OCCO)cc3)[C@]3(C(=O)Nc4ccccc43)[C@@H](C(=O)NC[C@H](O)c3ccccc3)[C@H]12
composite z-score [1]: 0.87
composite z-score [2]: 0.894
composite z-score [3]: -0.177
composite z-score [4]: 0.371
composite z-score [5]: 1.34
composite z-score [6]: 0.968
z-score [7]: -0.575
composite z-score (Lefty1): 0.0849
composite z-score [8]: 0.638
z-score [9]: -1.46 (inactive)

CN1C(=O)C2C=CC(C(O)c3cc(C(F)(F)F)cc(C(F)(F)F)c3)N(N3CCCCC3)C2C1=O (stereo not given)
composite z-score [1]: 1.13
composite z-score [2]: 1.03
composite z-score [3]: 0.428
composite z-score [4]: 0.62
composite z-score [5]: -0.165
composite z-score [6]: -0.397
z-score [7]: -0.0918
composite z-score (Lefty1): -0.4
composite z-score [8]: 0.615
z-score [9]: -1.48 (inactive)

CC(CO)N1C(=O)[C@@H]2C3C(=O)OCCC/C=C\[C@H]3OC23C=CCN(c2ccc4ccccc4c2)C(=O)[C@@H]13 (stereo not given in full)
composite z-score [1]: 0.339
composite z-score [2]: -0.351
composite z-score [3]: -0.363
composite z-score [4]: 0.167
composite z-score [5]: -0.382
composite z-score [6]: -0.865
z-score [7]: 0.45
composite z-score (Lefty1): -0.632
composite z-score [8]: 0.0312
z-score [9]: -0.846 (inactive)
